BJeLR lethal: kills HRASV12-expressing BJeLR cells. 300,000 tested, 0.17% active. BJeLR (HRASV12) viability, CellTiter-Glo ATP luminescence, 48 h. inhibition, % (concentration not given with the values). AID 1554; in the data active = inhibition above about 50%
3CLpro inhibitor: SARS-CoV 3CLpro protease inhibition | AID 1706 | inhibition, % at 6 µM | recombinant SARS-CoV 3CLpro, quenched FRET peptide cleavage | 290,000 tested, 0.14% active; in the data active = inhibition above about 12%
DUSP3 inh: blocks human VHR1 dual specificity phosphatase | 290,000 tested, 0.52% active | inhibition, % at 13.3 µM | P51452 | recombinant VHR phosphatase, pNPP absorbance; in the data active = inhibition above about 50%
Target sequence (P51452 whole entry, looked up): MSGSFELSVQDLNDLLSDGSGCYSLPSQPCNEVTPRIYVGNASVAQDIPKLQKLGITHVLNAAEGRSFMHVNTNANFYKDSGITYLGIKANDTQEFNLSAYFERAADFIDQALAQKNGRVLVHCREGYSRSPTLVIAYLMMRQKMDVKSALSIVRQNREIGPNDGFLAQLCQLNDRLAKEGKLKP
PrPC surface inh: reduces human prion protein on the cell surface. 370,000 tested, 0.43% active. P04156. cell surface PrPC, TR-FRET read-out. inhibition, % at 13.8 µM; in the data active = inhibition above about 24%; note: 0% = median of the test wells and 100% = reference compound wells
Starred values were filed as active, the others as inactive; · = not tested or not shown. Compounds with a hit are over-represented: about 1.1% of the library has one in this group of screens.

SMILES | BJeLR lethal | 3CLpro inhibitor | DUSP3 inh | PrPC surface inh
COC(=O)c1ccc(C(=S)NCC2(N(C)C)CCCCC2)cc1 | -6 | -4 | 36 | -2
O=C(/C=C/c1cccnc1)c1ccc([N+](=O)[O-])cc1 | -9 | -1 | 12 | -16
Oc1ccc(C=Nc2ccc(N3CCOCC3)cc2)c(O)c1 | 3 | -2 | 10 | -6
Cn1c(=O)[nH]c(=O)c2c1nc(SCC(N)=O)n2Cc1cccc(Br)c1 | 6 | 2 | 52* | -3
COc1ccc(CCNC(=O)c2c(O)c3ccccc3[nH]c2=O)cc1 | 3 | -8 | 58* | 2
COc1cccc2c1[C@H](/C=C/c1ccccc1)[C@@H]([C@H](O)COC(C)=O)OC2 | · | · | · | 3
CCCNC(=O)C1(C)CCCN(C(=O)c2cccc(C(F)(F)F)c2)C1 (stereo unspecified) | · | · | · | 3
COc1ccc(N/C=C/C(=O)c2cc(OC)c(OC)c(OC)c2)cc1 | 53* | -3 | -16 | 5
Cc1ccc(C(C)NC(=O)c2ccc3c(c2)OCCO3)cc1C (stereo unspecified) | 0 | 0 | 55* | 0
COC(=O)C[C@H]1CC[C@@H]2[C@H](COc3ccc(NC(=O)NCc4ccccc4)cc3C(=O)N2C)O1 | · | · | · | 1
C=CCn1c(CNC(=O)c2ccccc2F)nnc1SCc1nc2ccccc2c(=O)[nH]1 | -2 | 7 | 52* | 11
Cc1ccc(C)c(C2NC(=O)c3ccccc3N2)c1 (stereo unspecified) | 41 | 0 | 30 | 10
COC(=O)CCN1CCC2CC1c1cc(Cl)ccc12 (stereo unspecified) | · | · | · | -4
CCN(CC(=O)NCc1cccs1)CC(=O)Nc1ccccc1C | · | · | · | 2
CSc1nc2ccc3nc(NC(=O)c4ccc(Cl)s4)sc3c2s1 | 6 | -3 | 53* | ·
CN(Cc1ccccc1F)c1ncnc2sccc12 | -5 | -2 | 34 | 4
Cc1cccc(C2NC(=O)c3c(sc(C)c3C)N2)c1O (stereo unspecified) | -2 | 1 | 11 | -1
OCCN(Cc1ccccc1)c1ncnc2sccc12 | 15 | -4 | 51* | 15
N#Cc1c(-c2ccccc2)nc(SCC(=O)Nc2nnc(C(F)(F)F)s2)[nH]c1=O | 0 | 0 | 7 | 23
CCN1CCc2c(C#N)c(NCc3ccccc3)nc(N(CC)CC)c2C1 | 3 | -3 | 56* | -9
CCOc1ccc(N(CC(=O)Nc2ccccc2Cl)S(C)(=O)=O)cc1 | 6 | 1 | 59* | 3
COc1cc(Cn2cc([C@]34C[C@H]5C(=O)N(C)CC(=O)N5[C@H]3N(S(=O)(=O)c3ccccc3)c3ccccc34)c3ccccc32)cc(OC)c1 | · | · | · | 2
CCc1c(C)c(C#N)c2nc3ccccc3n2c1Cl | 129* | 4 | 8 | ·
COc1ccc(OC)c(CNC(=O)C2CCN(S(=O)(=O)N3CCCCC3)CC2)c1 | -2 | 5 | 51* | 2
COc1ccc(N/C=C2\CCc3ccccc3C2=O)cc1 | 29 | 34* | 3 | 5
SMILES | BJeLR lethal | 3CLpro inhibitor | DUSP3 inh | PrPC surface inh
C[C@@H]1C=CC(=O)O[C@@H]1c1ccc(Cl)cc1 | 77* | -6 | 20 | 2
CCOc1ccccc1C(=O)N1CCN(c2cccc(Cl)c2)CC1 | 53* | 6 | 12 | 10
COC(=O)c1ccc(OCC2NCCc3cc(OC)c(OC)cc32)cc1 (stereo unspecified) | -8 | 1 | 56* | ·
O=C(O)CN1C(=O)/C(=C\c2cc(Br)ccc2OCc2ccc(Cl)cc2)SC1=S | -4 | 5 | 57* | 1
O=C(c1cc(COc2ccc3ncccc3c2)on1)N1CCC[C@H]1CO | 9 | -5 | 53* | 16
COc1ccc(NC(=O)C2CCCN2S(=O)(=O)c2cccc3nsnc23)c(OC)c1 (stereo unspecified) | 2 | -1 | 60* | ·
O=C(c1cnc2c(c1)COc1ccc(Cl)cc1-2)c1ccccc1O | · | -1 | 50* | -2
COc1cccc2c1C(=O)c1c(O)c3c(c(O)c1C2=O)C[C@@](O)(C(=O)CO)C[C@@H]3O[C@H]1C[C@H](N)[C@@H](O)[C@H](C)O1 | 74* | · | · | ·

Screening results from PubChem BioAssay.
